SMILES strings stand for the structures.

The first assay has as its system Vero E6 infected with SARS-CoV-2. Nature of the assay: morphology score (similarity to uninfected cells); higher = more like uninfected cells. The conditions noted are these: 24 h.
Regarding `N[C@@H](Cc1cc(-c2ccc(Cl)cc2Cl)cc(CP(=O)(O)O)c1O)C(=O)O` (10 µM), the morphology score is -0.167. With `CN(C)CCOC(=O)C(c1ccccc1)C1(O)CCCC1` (stereo unspecified) [cyclopentolate] (10 µM), the morphology score came out at 0.178. The same measure, in the same setting: then `Nc1ccc(S(=O)(=O)Nc2ccc(Cl)nn2)cc1` [sulfachlorpyridazine] (10 µM), with 0.104; and `O=C(O)c1ccccc1` [benzoic-acid] (10 µM), with 0.0363.

`O=C(O)CSCC(=O)NC1CCSC1=O` (stereo unspecified) [erdosteine] (10 µM): the morphology score is -0.0411.

In turn, `Oc1ccc(C(O)CNCCCCCCNCC(O)c2ccc(O)c(O)c2)cc1O` (stereo unspecified) [hexoprenaline] (10 µM) displayed a morphology score of 0.0624.

Consider `COC(=O)/C=C/c1cccc(N(Cc2ccc(-c3ccc(N(C)C)cc3)cc2)C(=O)C2CCCCC2)c1` [fexaramine] (10 µM), for which the morphology score was 0.272. On the same count and under the same terms, in the case of `O=C(Nc1cccc(C(F)(F)F)c1)Nc1cc(S(=O)(=O)NC2CC2)ccc1-c1ccsc1` (10 µM) it was 0.196. Still for that read-out and setting: then `C[C@@H]1NC(=O)[C@@H](N)CNC(=O)[C@H](C2CCNC(=N)N2)NC(=O)/C(=C/NC(N)=O)NC(=O)[C@H](CNC(=O)CC(N)CCCN)NC1=O.N=C1NCC[C@H]([C@@H]2NC(=O)/C(=C/NC(N)=O)NC(=O)[C@H](CNC(=O)C[C@@H](N)CCCN)NC(=O)[C@H](CO)NC(=O)[C@@H](N)CNC2=O)N1` [capreomycin] (10 µM), with 0.148; and `OC(CCN1CCCCC1)(c1ccccc1)c1ccccc1` [pridinol] (10 µM), with 0.0166. Same read-out and setting: then `CC(C)[C@H](CO)Nc1nc(Nc2ccc(C(=O)O)c(Cl)c2)c2ncn(C(C)C)c2n1` [purvalanol-B] (10 µM), with -0.00736. In turn, `N#CCC(=O)c1ccccc1` (10 µM) came in with a morphology score of 0.0172. Still for that read-out and setting: in the case of `Nc1ccc2ncnc(NCCc3ccc(Oc4ccccc4)cc3)c2c1` (10 µM) it was -0.17; in that of `N#CC(c1ccccc1)(c1ccccc1)c1ccccc1Cl` (10 µM), 0.164; in that of `CO[C@H]1C[C@H](O[C@H]2[C@H](C)O[C@@H](O[C@@H]3/C(C)=C/C[C@@H]4C[C@@H](C[C@]5(C=C[C@H](C)[C@@H](C6CCCCC6)O5)O4)OC(=O)[C@@H]4C=C(C)[C@@H](O)[C@H]5OC/C(=C\C=C\[C@@H]3C)[C@]54O)C[C@@H]2OC)O[C@@H](C)[C@@H]1O` [doramectin] (0.833333 µM), 0.0705. Same read-out and setting: then `Cc1c(C)c2c(c(C)c1O)CC[C@@](C)(CCC[C@H](C)CCC[C@H](C)CCCC(C)C)O2` [vitamin-E] (10 µM), with -0.299. On the same count and under the same terms, in the case of `Cc1cnc(NC(=O)Nc2cc(Br)c(C)cc2OC[C@@H]2CNCCO2)cn1` (0.833333 µM) it was 0.0474. Compound `N[C@H]1C[C@@H]1c1ccc(-c2cccc(O)c2)cc1` (10 µM) returned a morphology score of 0.246. In turn, `CS(=O)(=O)c1ccc(-c2cnc(N)c(C(=O)Nc3ccccc3)n2)cc1` (10 µM) returned a morphology score of 0.278. Still for that read-out and setting: then `Clc1cccc(Nc2nnc(-c3ccccc3)c3ccccc23)c1` (10 µM), with 0.2. The same measure, in the same setting: in the case of `CC(C)(C)Sc1c(CC(C)(C)C(=O)O)n(Cc2ccc(Cl)cc2)c2ccc(OCc3ccc4ccccc4n3)cc12` [quiflapon] (10 µM) it was -0.04. Still for that read-out and setting: then `O=[N+]([O-])c1cc(O)c(O)c([N+](=O)[O-])c1` (10 µM), with 0.123; and `O=C(NCCO)c1cccc(-c2cc(Nc3ccc(OC(F)(F)F)cc3)ncn2)c1` (10 µM), with -0.0129. In turn, `CC(=O)Nc1ccccc1` [acetanilide] (10 µM) had a morphology score of 0.174. On the same count and under the same terms, in the case of `O=C(c1ccc(OCCCc2c[nH]cn2)cc1)C1CC1` [ciproxifan] (10 µM) it was 0.181.

`COc1c(C)c(C(=O)c2ccc(N)c(C(=O)O)c2)n2ccccc12` (10 µM) had a morphology score of 0.0882. Same read-out and setting: then `Cc1ncc(C[n+]2csc(CCO)c2C)c(N)n1` [thiamine] (10 µM), with 0.119. Same read-out and setting: then `CN1C(=O)C(F)=C[C@]2(C)[C@H]3CC[C@]4(C)[C@@H](C(=O)NCc5nc6cccnc6[nH]5)CC[C@H]4[C@@H]3CC[C@@H]12` (10 µM), with 0.0239. In turn, `OC[C@H]1NCC[C@@H](O)[C@@H]1O` [fagomine] (10 µM) came in with a morphology score of -0.0114.

For a further assay the test system is unchanged. As to the kind of experiment: SARS-CoV-2 infection rate relative to infected DMSO; higher = more infection, active = 60 or less. The conditions noted are these: 24 h.
For `O=C(C[S+]([O-])Cc1ccco1)NC/C=C\COc1cc(CN2CCCCC2)ccn1` (stereo unspecified) [lafutidine] (10 µM), the SARS-CoV-2 infection rate is 94% (inactive). On the same count and under the same terms, in the case of `CC[C@H](C)C[C@H](C)CCCCCCCCC(=O)N[C@H]1C[C@@H](O)[C@@H](NCCN)NC(=O)[C@@H]2[C@@H](O)CCN2C(=O)[C@H]([C@H](O)CCN)NC(=O)[C@H]([C@H](O)[C@@H](O)c2ccc(O)cc2)NC(=O)[C@@H]2C[C@@H](O)CN2C(=O)[C@H]([C@@H](C)O)NC1=O` [caspofungin] (10 µM) it was 108% (inactive); in that of `O=S(=O)(O)c1ccc(O)cc1` [4-phenolsulfonic-acid] (10 µM), 114% (inactive); in that of `CC(C)(C)NCC(O)c1cc(Cl)c(N)c(Cl)c1` (stereo unspecified) [clenbuterol] (10 µM), 110% (inactive). Same read-out and setting: in the case of `COc1nc(N)nc2c1ncn2[C@@H]1O[C@H](CO)[C@@H](O)[C@@H]1O` [nelarabine] (10 µM) it was 109% (inactive). Same read-out and setting: in the case of `O=C1c2ccccc2-c2n[nH]c3cccc1c23` [pyrazolanthrone] (10 µM) it was 106% (inactive); in that of `Cc1csc(S(=O)(=O)N(CC(C)C)c2cc3c(cc2OCc2ccc(C(=O)O)cc2)CCC3)n1` (10 µM), 107% (inactive). On to `O=C1C[C@@H](c2ccc(O)cc2)Oc2cc(O)cc(O)c21` [naringenin] (10 µM), for which the SARS-CoV-2 infection rate was 98.5% (inactive). On the same count and under the same terms, then `C[C@@H](N[C@H]1CCCC[C@@H]1NC(=O)c1ccc(Cl)cc1)c1cccc2ccccc12` [Calhex-231] (10 µM), with 91.5% (inactive). The same measure, in the same setting: in the case of `COc1ccc([C@]2(C#N)CC[C@@H](C(=O)O)CC2)cc1OC1CCCC1` [cilomilast] (10 µM) it was 104% (inactive); in that of `N[C@H](C(=O)O)c1ccc(O)cc1` [oxfenicine] (10 µM), 103% (inactive). On the same count and under the same terms, then `N[C@@H](Cc1cc(-c2ccc(Cl)cc2Cl)cc(CP(=O)(O)O)c1O)C(=O)O` (10 µM), with 107% (inactive). On to `CN(C)CCOC(=O)C(c1ccccc1)C1(O)CCCC1` (stereo unspecified) [cyclopentolate] (10 µM), for which the SARS-CoV-2 infection rate is 93% (inactive). On the same count and under the same terms, in the case of `Nc1ccc(S(=O)(=O)Nc2ccc(Cl)nn2)cc1` [sulfachlorpyridazine] (10 µM) it was 108% (inactive); in that of `O=C(O)c1ccccc1` [benzoic-acid] (10 µM), 110% (inactive); in that of `O=C(O)CSCC(=O)NC1CCSC1=O` (stereo unspecified) [erdosteine] (10 µM), 104% (inactive). Still for that read-out and setting: in the case of `Oc1ccc(C(O)CNCCCCCCNCC(O)c2ccc(O)c(O)c2)cc1O` (stereo unspecified) [hexoprenaline] (10 µM) it was 116% (inactive); in that of `COC(=O)/C=C/c1cccc(N(Cc2ccc(-c3ccc(N(C)C)cc3)cc2)C(=O)C2CCCCC2)c1` [fexaramine] (10 µM), 86% (inactive). Same read-out and setting: in the case of `O=C(Nc1cccc(C(F)(F)F)c1)Nc1cc(S(=O)(=O)NC2CC2)ccc1-c1ccsc1` (10 µM) it was 102% (inactive); in that of `C[C@@H]1NC(=O)[C@@H](N)CNC(=O)[C@H](C2CCNC(=N)N2)NC(=O)/C(=C/NC(N)=O)NC(=O)[C@H](CNC(=O)CC(N)CCCN)NC1=O.N=C1NCC[C@H]([C@@H]2NC(=O)/C(=C/NC(N)=O)NC(=O)[C@H](CNC(=O)C[C@@H](N)CCCN)NC(=O)[C@H](CO)NC(=O)[C@@H](N)CNC2=O)N1` [capreomycin] (10 µM), 100% (inactive). For the compound `OC(CCN1CCCCC1)(c1ccccc1)c1ccccc1` [pridinol] (10 µM), the SARS-CoV-2 infection rate was 108% (inactive). On to `CC(C)[C@H](CO)Nc1nc(Nc2ccc(C(=O)O)c(Cl)c2)c2ncn(C(C)C)c2n1` [purvalanol-B] (10 µM), for which the SARS-CoV-2 infection rate was 101% (inactive). Same read-out and setting: in the case of `N#CCC(=O)c1ccccc1` (10 µM) it was 112% (inactive). The same measure, in the same setting: in the case of `Nc1ccc2ncnc(NCCc3ccc(Oc4ccccc4)cc3)c2c1` (10 µM) it was 102% (inactive); in that of `N#CC(c1ccccc1)(c1ccccc1)c1ccccc1Cl` (10 µM), 89% (inactive); in that of `CO[C@H]1C[C@H](O[C@H]2[C@H](C)O[C@@H](O[C@@H]3/C(C)=C/C[C@@H]4C[C@@H](C[C@]5(C=C[C@H](C)[C@@H](C6CCCCC6)O5)O4)OC(=O)[C@@H]4C=C(C)[C@@H](O)[C@H]5OC/C(=C\C=C\[C@@H]3C)[C@]54O)C[C@@H]2OC)O[C@@H](C)[C@@H]1O` [doramectin] (0.833333 µM), 104% (inactive). On the same count and under the same terms, in the case of `Cc1c(C)c2c(c(C)c1O)CC[C@@](C)(CCC[C@H](C)CCC[C@H](C)CCCC(C)C)O2` [vitamin-E] (10 µM) it was 117% (inactive); in that of `Cc1cnc(NC(=O)Nc2cc(Br)c(C)cc2OC[C@@H]2CNCCO2)cn1` (0.833333 µM), 111% (inactive).

For the compound `N[C@H]1C[C@@H]1c1ccc(-c2cccc(O)c2)cc1` (10 µM), the SARS-CoV-2 infection rate is 87% (inactive).

As to `CS(=O)(=O)c1ccc(-c2cnc(N)c(C(=O)Nc3ccccc3)n2)cc1` (10 µM), the SARS-CoV-2 infection rate was 87% (inactive).

`Clc1cccc(Nc2nnc(-c3ccccc3)c3ccccc23)c1` (10 µM): the SARS-CoV-2 infection rate is 94% (inactive). Still for that read-out and setting: in the case of `CC(C)(C)Sc1c(CC(C)(C)C(=O)O)n(Cc2ccc(Cl)cc2)c2ccc(OCc3ccc4ccccc4n3)cc12` [quiflapon] (10 µM) it was 106% (inactive); in that of `O=[N+]([O-])c1cc(O)c(O)c([N+](=O)[O-])c1` (10 µM), 101% (inactive); in that of `O=C(NCCO)c1cccc(-c2cc(Nc3ccc(OC(F)(F)F)cc3)ncn2)c1` (10 µM), 98.5% (inactive).

As for `CC(=O)Nc1ccccc1` [acetanilide] (10 µM), the SARS-CoV-2 infection rate was 102% (inactive).

For `O=C(c1ccc(OCCCc2c[nH]cn2)cc1)C1CC1` [ciproxifan] (10 µM), the SARS-CoV-2 infection rate was 95.5% (inactive). On the same count and under the same terms, in the case of `COc1c(C)c(C(=O)c2ccc(N)c(C(=O)O)c2)n2ccccc12` (10 µM) it was 105% (inactive).

For the origin of these results see the supplement of paper PMC13380429.
